# Experimental data as given in PubChem BioAssay AID1159577 (Broad Institute, 2015).
# Hit rate of the full screen: of about 1,300 compounds, about 240 (18%) were called active. Another 8% or so got no clear call; they are omitted. No rule for the calls is given here. The list is a sample of the results. Entries with a potency or affinity are not part of this list.
# Test: HepG2 cell cytotoxicity, dose response, cytotoxicity control, cherry-picked samples (AID 1159577);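 also: 0% = neutral control wells and -100% = positive control wells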
# Details: HepG2 cytotoxicity counterscreen, plate reader; series mostly up to 19.5 µM; activity change, negative = cytotoxicity: at the top concentration
row,Compound,"activity change, negative = cytotoxicity"
1,C[C@H]1CN([C@@H](C)CO)C(=O)c2cc(NC(=O)Nc3ccc(C(F)(F)F)cc3)ccc2O[C@@H]1CN(C)C(=O)Nc1cccc2ccccc12,13.6% (inactive)
2,CCCC#Cc1ccc(CC[C@H]2O[C@H]3CC[C@H](CO)O[C@H]3C[C@@H]2n2cc(C(C)(C)O)nn2)cc1,-0.199% (inactive)
3,COc1ccccc1NC(=O)N1CCCCN2[C@H](C1)[C@H](c1ccc(C#CC3CC3)cc1)[C@@H]2CO,21.3% (inactive)
4,O=C(Nc1cccc(F)c1)N1CC(=O)N2[C@H](C1)[C@@H](c1ccc(C#CC3CC3)cc1)[C@@H]2CO,12.5% (inactive)
5,O=C(Nc1ccccc1F)N1CC(=O)N2[C@H](CO)[C@@H](c3ccc(-c4ccccc4)cc3)[C@H]2C1,16.1% (inactive)
6,COc1ccccc1NC(=O)N1CCCCN2[C@@H](CO)[C@H](c3ccc(C#CC4CC4)cc3)[C@@H]2C1,-11.9% (inactive)
7,CO[C@H]1CN(C)C(=O)c2cc(NC(=O)C3CC3)ccc2OC[C@H](C)N(Cc2cc(F)ccc2F)C[C@H]1C,10.8% (inactive)
8,COCC(=O)N1[C@@H](C#N)[C@H](c2ccccc2-c2ccccc2)[C@@H]1CO,-10.8% [at 21 µM] (inactive)
9,CCCC#Cc1ccc2c(c1)[C@@H]1[C@@H](CCN1S(=O)(=O)c1ccccc1C)[C@@H](CO)N2,6.95% [at 21 µM] (inactive)
10,COc1ccc2c3c([nH]c2c1)[C@H](CO)N(Cc1cc(F)ccc1F)CC31CN(C(=O)C2CCC2)C1,9.59% (inactive)
11,COc1ccc(-c2ccccc2[C@H]2[C@@H](C#N)N(C(=O)C3CCCCC3)[C@H]2CO)cc1,1.19% (inactive)
12,C[C@@H]1CN([C@H](C)CO)C(=O)c2cccc(NC(=O)c3ccc(-c4nccs4)cc3)c2O[C@H]1CN(C)Cc1ccc2c(c1)OCO2,0.334% (inactive)
13,CCCNC[C@H]1[C@@H](c2ccc(C3=CCCCC3)cc2)[C@@H](CO)N1C(=O)C1CCC1,-12.2% (inactive)
14,CCCNC(=O)N1[C@H](C#N)[C@H](c2ccc(C3=CCCCC3)cc2)[C@H]1CO,-10.4% [at 21 µM] (inactive)
15,N#C[C@@H]1[C@H](c2ccc(C3=CCCC3)cc2)[C@@H](CO)N1C(=O)NC1CCCC1,-23.9% (inactive)
16,CCC(=O)N1[C@H](CO)[C@H](c2ccc(C3=CCCCC3)cc2)[C@H]1CNCC1CCC1,-15% (inactive)
17,N#C[C@@H]1[C@@H](c2ccc(C3=CCCCC3)cc2)[C@H](CO)N1C(=O)NC1CCCC1,3.23% (inactive)
18,OC[C@@H]1[C@H](c2ccc(C3=CCCC3)cc2)[C@@H](CNC2CCCC2)N1CC1CC1,-13.2% (inactive)
19,C/C=C/c1ccc([C@H]2[C@@H](CO)N(C(=O)C3CCCC3)[C@H]2CNCCC)cc1,-0.865% [at 21 µM] (inactive)
20,CCCNC(=O)N1[C@H](C#N)[C@@H](c2ccccc2C2=CCCC2)[C@@H]1CO,-20.4% [at 21 µM] (inactive)
21,COc1ccc(C#Cc2cccc(-c3nc(C(=O)NCc4ccc5c(c4)OCO5)cc4c3[C@@H](CCO)N(S(=O)C(C)(C)C)C4)c2)cc1OC (stereo partly drawn),8.9% (inactive)
22,C[C@H]1CN([C@@H](C)CO)C(=O)c2c(c3ccccc3n2C)-c2ccccc2CO[C@@H]1CN(C)C(=O)Nc1cccc(F)c1,-4.89% (inactive)
23,Cc1ccc(S(=O)(=O)N(C)C[C@H]2Oc3cc(C#Cc4ccncc4)ccc3S(=O)(=O)N([C@@H](C)CO)C[C@@H]2C)cc1,4.85% (inactive)

row,Compound,"activity change, negative = cytotoxicity"
1,CO[C@@H]1CN(C)C(=O)c2ccc(NC(=O)Nc3ccccc3F)cc2OC[C@@H](C)N(CCC(F)(F)F)C[C@H]1C,35.7% [at 21 µM] (inactive)
2,CO[C@H]1CN(C)C(=O)c2ccc(NS(=O)(=O)CC(F)(F)F)cc2OC[C@H](C)N(C)C[C@@H]1C,0.408% [at 21 µM] (inactive)
3,COc1ccc(C#Cc2ccc([C@@H]3[C@@H](CO)N4C(=O)CN(C(=O)c5ccccc5)C[C@H]34)cc2)cc1,-1.78% (inactive)
4,COc1cccc(C#Cc2ccc([C@H]3[C@@H](CO)N(C(=O)C4CCC4)[C@H]3C#N)cc2)c1,6.14% (inactive)
5,C[C@H]1CN([C@@H](C)CO)C(=O)c2cc(NC(=O)Nc3cccc4ccccc34)ccc2O[C@H]1CN(C)C(=O)Nc1ccc(C(F)(F)F)cc1,4.51% (inactive)
6,C[C@@H]1CN([C@H](C)CO)C(=O)c2cccc(NC(=O)Nc3cccc4ccccc34)c2O[C@@H]1CN(C)C(=O)Nc1ccc(C(F)(F)F)cc1,2.88% (inactive)
7,COc1ccccc1S(=O)(=O)N[C@H]1CC[C@@H](CCn2cc(C3CCCC3)nn2)O[C@@H]1CO,7% (inactive)
8,COc1cccc(-c2cn(CC[C@@H]3CC[C@@H](NS(=O)(=O)c4ccccc4Cl)[C@H](CO)O3)nn2)c1,1.93% (inactive)
9,COc1ccc(C#Cc2cccc(-c3nc(C(=O)N[C@@H]4CCN(Cc5ccccc5)C4)cc4c3[C@H](CCO)N(S(=O)C(C)(C)C)C4)c2)cc1OC (stereo partly drawn),-5.33% (inactive)
10,O=C(Nc1ccc(F)cc1)N1CCCCN2[C@H](CO)[C@H](c3ccc(C#Cc4ccccc4)cc3)[C@@H]2C1,5.78% (inactive)
11,O=C(Nc1ccc(F)cc1)N1CCCCN2[C@H](C1)[C@H](c1ccc(C#Cc3ccccc3)cc1)[C@@H]2CO,-8.08% (inactive)
12,CCC(=O)N1CC2(C1)[C@H](c1ccccc1)[C@H](CO)N2Cc1ccccc1OC,-15.2% (inactive)
13,CC(C)(C)[S@](=O)N1Cc2cc(C(=O)NCc3ccccc3F)nc(-c3cccc(-c4ccncc4)c3)c2[C@@H]1CCO,3.09% [at 21 µM] (inactive)
14,COc1ccc(-c2ccc([C@@H]3[C@@H](CO)N4CCCCN(C(=O)c5ccc6c(c5)OCO6)C[C@@H]34)cc2)cc1,-15.9% (inactive)
15,COc1ccc(CNC(=O)c2cc3c(c(-c4cccc(-c5cccc(C#N)c5)c4)n2)[C@H](CCO)N([S@@](=O)C(C)(C)C)C3)cc1,8.03% [at 21 µM] (inactive)
16,C[C@H]1CN([C@@H](C)CO)C(=O)c2c(c3ccccc3n2C)-c2ccccc2CO[C@H]1CN(C)S(=O)(=O)c1ccc([N+](=O)[O-])cc1,24.4% (inactive)
17,N#C[C@@H]1[C@H](c2ccccc2-c2ccc(F)cc2)[C@H](CO)N1C(=O)NC1CCCC1,-6.01% [at 21 µM] (inactive)
18,Cc1ccccc1S(=O)(=O)N(C)C[C@H]1OCc2ccccc2-c2ccccc2C(=O)N([C@@H](C)CO)C[C@H]1C,14.9% (inactive)
19,CO[C@@H]1CN(C)C(=O)c2cc(NC(=O)c3nc4ccccc4s3)ccc2OC[C@H](C)NC[C@H]1C,-7.06% [at 18 µM] (inactive)
20,CO[C@H]1CN(C)C(=O)c2cc(NC(=O)c3nc4ccccc4s3)ccc2OC[C@H](C)NC[C@@H]1C,3.64% (inactive)
21,CO[C@@H]1CN(C)C(=O)c2ccc(NC(=O)C3CC3)cc2OC[C@@H](C)N(Cc2cc(F)ccc2F)C[C@H]1C,28.2% (inactive)
22,COc1ccc(C#Cc2ccc3c(c2)[C@@H]2[C@@H](CCN2C(=O)C2CCCC2)[C@@H](CO)N3)cc1,-3.3% (inactive)
23,CCC(=O)N1CC2(C1)CN(Cc1ccccc1Cl)[C@@H](CO)c1[nH]c3cc(OC)ccc3c12,-18% (inactive)

row,Compound,"activity change, negative = cytotoxicity"
1,COc1ccccc1NC(=O)N1CC[C@H]2[C@@H]1c1cc(C#Cc3ccc(F)cc3)ccc1N(C)[C@H]2CO,0.332% (inactive)
2,C[C@H]1CN([C@@H](C)CO)C(=O)c2c(c3ccccc3n2C)-c2ccccc2CO[C@@H]1CN(C)S(=O)(=O)c1ccccc1F,26.4% (inactive)
3,CO[C@@H]1CN(C)C(=O)c2ccc(NC(=O)c3ccc(F)cc3)cc2OC[C@@H](C)N(C(=O)c2ccc(F)cc2)C[C@@H]1C,-17.4% (inactive)
4,CO[C@@H]1CN(C)C(=O)c2cc(NC(=O)c3ccc(Oc4ccccc4)cc3)ccc2OC[C@H](C)NC[C@@H]1C,-20.5% (inactive)
5,COc1cccc(NC(=O)Nc2ccc3c(c2)C(=O)N(C)C[C@@H](OC)[C@H](C)CN[C@@H](C)CO3)c1,14.9% (inactive)
6,O=C(c1ccccn1)N1CC(=O)N2[C@H](C1)[C@@H](c1ccc(C#CCc3ccccc3)cc1)[C@@H]2CO,6.5% (inactive)
7,CCCN(C)C[C@@H]1Oc2cc(C#CC3CCCC3)ccc2S(=O)(=O)N([C@@H](C)CO)C[C@@H]1C,10.3% (inactive)
8,COc1ccc2c3c(n(C)c2c1)[C@@H](CO)N(C(=O)Nc1ccccc1F)CC31CCN(C)CC1,-3.88% (inactive)
9,COc1ccc2c3c(n(C)c2c1)[C@H](CO)N(C(=O)Nc1ccc(F)cc1)CC31CN(C(=O)NC2CCCC2)C1,9.57% (inactive)
10,COc1ccc2c3c(n(C)c2c1)[C@@H](CO)N(S(C)(=O)=O)CC31CCN(C(=O)CN(C)C)CC1,3.76% (inactive)
11,COc1ccc2c3c(n(C)c2c1)[C@@H](CO)N(C(=O)Nc1ccc(F)cc1)CC31CN(C(=O)c2ccccc2F)C1,-10.6% (inactive)
12,COc1ccc2c3c(n(C)c2c1)[C@H](CO)N(C(=O)Nc1ccc(F)cc1)CC31CCN(C)CC1,-3.13% [at 21 µM] (inactive)
13,COc1ccc2c3c(n(C)c2c1)[C@H](CO)N(C(=O)Nc1ccc(F)cc1)CC31CN(Cc2cccnc2)C1,-14% (inactive)
14,COc1ccc2c3c(n(C)c2c1)[C@@H](CO)N(C(=O)Nc1ccc(F)cc1)CC31CCN(Cc2cccnc2)CC1,-13.2% (inactive)
15,COc1ccc2c3c(n(C)c2c1)[C@@H](CO)N(Cc1ccccc1)CC31CCN(S(=O)(=O)c2ccc(C)cc2)CC1,-3.8% (inactive)
16,COc1ccc(-c2ccccc2[C@H]2[C@@H](C#N)N(C(=O)NC3CCCCC3)[C@H]2CO)cc1,-11% (inactive)
17,C[C@H](CO)N1C[C@H](C)[C@H](CN(C)S(=O)(=O)c2ccc([N+](=O)[O-])cc2)OCc2ccccc2-c2c(n(C)c3ccccc23)C1=O,25.4% (inactive)
18,CCNC(=O)c1cc2c(c(-c3cccc(-c4ccccc4F)c3)n1)[C@@H](CCO)N(C(=O)CC1CC1)C2,-8.91% (inactive)
19,C[C@H]1CN([C@@H](C)CO)C(=O)c2c(c3ccccc3n2C)-c2ccccc2CO[C@H]1CN(C)S(=O)(=O)c1ccc(Cl)cc1,10% (inactive)
20,C[C@@H](C(=O)N(C)C[C@@H]1OCc2ccccc2-c2c(n(C)c3ccccc23)C(=O)N([C@@H](C)CO)C[C@@H]1C)c1ccccc1,19.2% [at 21 µM] (inactive)
21,COc1cccc(S(=O)(=O)N(C)C[C@@H]2Oc3ncc(C#Cc4ccc(C(F)(F)F)cc4)cc3C(=O)N([C@H](C)CO)C[C@@H]2C)c1,-19.5% (inactive)
22,C[C@H](CO)N1C[C@H](C)[C@@H](CN(C)S(=O)(=O)c2ccccc2)Oc2ccc(NC(=O)Cc3cn(C)c4ccccc34)cc2C1=O,-11.3% (inactive)
